{"source": "PubChem BioAssay AID430", "about": "(Sanford-Burnham Center for Chemical Genomics, 2006)", "note": "About 1,100 (1.7%) of roughly 63,000 compounds were called active. The full list was thinned out, with actives kept by preference. Potency and affinity values are given separately. A number with no mark means an inactive call. Rule as the data show it: active = cytotoxicity above about 50%; inactive = the rest.", "data": [{"assay": "HPDE-C7 pancreatic duct cell viability loss – fluorescence, HTS (AID 430);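 also: cells exposed to compound for 48 hours before viability readout; 0% = vehicle and 100% = reference cytotoxic drug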", "conditions": "HPDE-C7 pancreatic duct cells viability, at 10 µM, active compounds read high", "values": [{"smiles": "O=C(Nc1cccc(Cl)c1N1CCCC1)c1ccc(Br)o1", "cytotoxicity": "75% (active)"}, {"smiles": "O=C(Nc1scc(-c2ccc(F)cc2)c1C(=O)O)c1ccco1", "cytotoxicity": "-6.9%"}, {"smiles": "Cn1nnnc1SCC(=O)NCCc1ccc(Cl)cc1", "cytotoxicity": "-8.2%"}, {"smiles": "COc1ccc(OC(=O)c2cc3ccccc3o2)cc1", "cytotoxicity": "-0.5%"}, {"smiles": "CCc1ccc(-c2nc(CN3CCC(C(=O)N4CCN(c5ccccn5)CC4)CC3)c(C)o2)cc1", "cytotoxicity": "26.2%"}, {"smiles": "CCOc1ccc(-c2cc(C(=O)N3CCN(c4ccccn4)CC3)c3ccccc3n2)cc1", "cytotoxicity": "56.9% (active)"}, {"smiles": "c1coc(-c2nc(-c3ccco3)c(-c3ccco3)nc2-c2ccco2)c1", "cytotoxicity": "-9.1%"}, {"smiles": "COc1ccc(Cc2nc(-c3ccccc3)no2)cc1", "cytotoxicity": "-1.1%"}, {"smiles": "O=C(CCS(=O)(=O)c1ccccc1)Nc1nc2c(s1)COc1ccccc1-2", "cytotoxicity": "98.3% (active)"}, {"smiles": "Cc1cccc2cc(C#N)c(SCC(=O)N3CC(=O)Nc4ccccc43)nc12", "cytotoxicity": "53.4% (active)"}, {"smiles": "COc1ccc(C(=O)N2CCN(S(=O)(=O)c3ccc(C)cc3C)CC2)cc1OC", "cytotoxicity": "2.4%"}, {"smiles": "Cc1c(-c2nc(N)nc(Nc3ccc(F)cc3)n2)oc2ccccc12", "cytotoxicity": "6.3%"}, {"smiles": "CCOC(=O)C(C)Oc1cccc2c(=O)n(CC(=O)N3CCN(C(=O)OCC)CC3)ccc12", "note": "(centres undefined)", "cytotoxicity": "-8.4%"}, {"smiles": "COc1ccc(NC(=O)c2cc3n(n2)C(C(F)(F)F)CC(c2ccc4c(c2)OCO4)N3)cc1OC", "note": "(centres undefined)", "cytotoxicity": "63.9% (active)"}, {"smiles": "O=C(O)/C=C/c1ccc(O)c(O)c1", "cytotoxicity": "-18.3%"}, {"smiles": "Cc1cc2c(c(=O)n1CCN(C)C)C(c1ccncc1)C(C#N)=C(N)O2", "note": "(centres undefined)", "cytotoxicity": "13.1%"}, {"smiles": "CCc1c(C)nc2ncnn2c1NCCc1ccc(OC)c(OC)c1", "cytotoxicity": "4.7%"}, {"smiles": "C=CCSC1=C(C#N)C(c2ccccc2Cl)CC(=O)N1", "note": "(centres undefined)", "cytotoxicity": "-33.8%"}, {"smiles": "COc1ccc(S(=O)(=O)n2nc(-c3cc(OC)c(OC)c(OC)c3)cc2N)cc1OC", "cytotoxicity": "-3.7%"}, {"smiles": "CCc1nnc(NC(=O)C2CCN(c3nccc(C)n3)CC2)s1", "cytotoxicity": "-2.7%"}, {"smiles": "CCCCOc1ccc(C(=O)NC)cc1", "cytotoxicity": "-5.6%"}, {"smiles": "O=c1[nH]cnc2scc(-c3ccc(F)cc3)c12", "cytotoxicity": "-4.9%"}, {"smiles": "CCc1nnc(NC(=O)c2c(O)c3cccc4c3n(c2=O)CC4)s1", "cytotoxicity": "34.5%"}, {"smiles": "COc1ccc(C(=O)c2ccc(OC)c(OC)c2)cc1OC", "cytotoxicity": "-8.6%"}, {"smiles": "COc1cccc(C2=CC(c3ccc(N(C)C)cc3)n3ncnc3N2)c1", "note": "(centres undefined)", "cytotoxicity": "-4.9%"}, {"smiles": "CCCCC(=O)Nc1nc(C)c(C(C)=O)s1", "cytotoxicity": "-0.6%"}, {"smiles": "O=C(Nc1cccc2ccccc12)N1CCN(c2ccccc2)CC1", "cytotoxicity": "15.2%"}, {"smiles": "CC(=O)c1cc2c(cc1NS(=O)(=O)c1ccc3c(c1)OCCO3)OCO2", "cytotoxicity": "36.4%"}, {"smiles": "Cc1c(C(=O)N(Cc2cccs2)C2CCS(=O)(=O)C2)oc2ccccc12", "note": "(centres undefined)", "cytotoxicity": "-22.1%"}, {"smiles": "CCOC(=O)C1CCN(Cc2ccc(OC)c(C)c2OC)CC1", "cytotoxicity": "2.2%"}, {"smiles": "CCn1c(=O)cc(OCC(=O)NCc2ccco2)c2ccccc21", "cytotoxicity": "5.8%"}, {"smiles": "Cc1ccc(-c2nn3c(C)nnc3s2)cc1NC(=O)c1ccc(Br)o1", "cytotoxicity": "-10.8%"}, {"smiles": "CC(C)CCn1nc(C(=O)OC(C)C(=O)NC(N)=O)c2ccccc2c1=O", "note": "(centres undefined)", "cytotoxicity": "-13.9%"}, {"smiles": "O=C(CCSc1ccccc1)N1CCOCC1", "cytotoxicity": "2.9%"}, {"smiles": "CCOC(=O)C1=C(C)NC2=C(C(=O)CCC2)C1c1ccc(N(C)C)cc1", "note": "(centres undefined)", "cytotoxicity": "1.2%"}, {"smiles": "COCCCN(C(=O)Nc1ccccc1)C(C)c1ccncc1", "note": "(centres undefined)", "cytotoxicity": "4.9%"}, {"smiles": "O=C1CSC(=S)N1c1cccnc1", "cytotoxicity": "-9.7%"}, {"smiles": "Cn1c(N)c(C(=O)COC(=O)c2ccc3c(c2)OCCO3)c(=O)n(C)c1=O", "cytotoxicity": "-1.5%"}, {"smiles": "Cc1cccc(N=c2oc3cc(O)ccc3cc2C(N)=O)c1", "cytotoxicity": "59.6% (active)"}, {"smiles": "CS(=O)(=O)N1CCc2cc(-c3csc(NC(=O)Cc4cccs4)n3)ccc21", "cytotoxicity": "-7.8%"}, {"smiles": "CCOc1ccc(-c2noc(-c3cccnc3)n2)cc1OC", "cytotoxicity": "0.1%"}, {"smiles": "Cc1cc(N2CCOCC2)n2nc(-c3cccc(F)c3)cc2n1", "cytotoxicity": "-16.6%"}, {"smiles": "Cc1nn(-c2ccccc2)c2c1C(c1ccco1)C(C#N)=C(N)O2", "note": "(centres undefined)", "cytotoxicity": "11.5%"}, {"smiles": "CCCCS(=O)(=O)NC1=NCN(CCO)CN1", "cytotoxicity": "-7.4%"}, {"smiles": "O=C(Cc1cccs1)Nc1nc2ccccc2s1", "cytotoxicity": "0.1%"}, {"smiles": "CCOc1ccc(C(=O)N2CCN(c3ccccc3)CC2)cc1OCC", "cytotoxicity": "-51.5%"}, {"smiles": "O=C(CCS(=O)(=O)c1cccc2nsnc12)N1CCN(C(=O)c2ccco2)CC1", "cytotoxicity": "-15.9%"}, {"smiles": "CCC(=O)N1CCc2cc(S(=O)(=O)NCCN3CCC(C)CC3)ccc21", "cytotoxicity": "-1.8%"}, {"smiles": "COc1cccc2sc(N(C)c3ccccc3)nc12", "cytotoxicity": "-14%"}, {"smiles": "Cc1ccc2cc(CN(Cc3nnnn3Cc3ccco3)CC3CCCO3)c(=O)[nH]c2c1C", "note": "(centres undefined)", "cytotoxicity": "-0.4%"}, {"smiles": "CCOC(=O)C1=C(C)NC(=O)NC1c1ccc(OC)c(Cl)c1", "note": "(centres undefined)", "cytotoxicity": "-1.8%"}, {"smiles": "Oc1ccc(CN2CCN(Cc3ccccc3)CC2)c2cccnc12", "cytotoxicity": "6.2%"}, {"smiles": "COc1ccc(C(=O)CCN2CCCCCC2)cc1", "cytotoxicity": "19.8%"}, {"smiles": "O=C(Nc1ccc2oc(-c3cccnc3)nc2c1)c1cccnc1", "cytotoxicity": "7.7%"}, {"smiles": "Cc1c(C(=O)OC2CCCC2)[nH]c2c1C(=O)CC(c1ccco1)C2", "note": "(centres undefined)", "cytotoxicity": "79.3% (active)"}, {"smiles": "CC(=O)Oc1cccc2c1C(=O)c1c(OC(C)=O)cc(C(=O)O)cc1C2=O", "cytotoxicity": "25.5%"}, {"smiles": "Cc1ccccc1S(=O)(=O)Cc1ccc(C(=O)N2CCN(c3ncccn3)CC2)o1", "cytotoxicity": "-19.4%"}, {"smiles": "COc1cc(NC(=O)c2ccc(COc3ccccc3Br)o2)cc(OC)c1OC", "cytotoxicity": "56.6% (active)"}, {"smiles": "CC1CCN(S(=O)(=O)c2ccc3c(c2)c(=O)c(C(=O)NC2CCCC2)cn3C)CC1", "cytotoxicity": "77% (active)"}]}]}
